Screens as filed in PubChem BioAssay.
Sampled rows, rich in hits. Any-hit rate of the full collection: about 20%.
Shiga toxin inh: A qHTS for Small Molecule Inhibitors of Shiga Toxin. AID 2315, 2010. inhibition, % at 38.7 µM. Vero cells, Shiga toxin protein synthesis inhibition reporter. actives 9.2% (n = 290,000); in the data active = inhibition mostly above about 28%, no sharp cut-off; inactive = mostly below about 43%; note: 0% is about no effect
Pf growth 96h: Primary qHTS for delayed death inhibitors of the malarial parasite plastid, 96 hour incubation | actives 6.9% (n = 320,000) | Potency, µM (titrated, usually from 28.7 µM), for the others: top-dose activity change, negative = inhibition, usual class: inhibitors | P. falciparum luciferase reporter growth, 96 h; note: potency is the fitted concentration of half-maximal effect; % is set by controls: 0 for no effect and ±100 for the full control effect
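Two parasite generations (96 h, 37 C, 5% CO2) of compound exposure in infected erythrocytes (0.05% parasitemia, 2% hematocrit). Luciferase-reporter P. falciparum; decreased luminescence indicates inhibited growth, aimed at apicoplast-acting delayed death.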
Pf growth 48h: Primary qHTS for delayed death inhibitors of the malarial parasite plastid, 48 hour incubation | P. falciparum luciferase growth in erythrocytes, 48 h | Potency, µM (series often up to 28.7 µM), for the others: at the highest dose activity change, negative = inhibition, usual class: inhibitors | actives 5.9% (n = 310,000); note: potency is the fitted concentration of half-maximal effect; % is set by controls: 0 for no effect and ±100 for the full control effect
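Luminescence readout; reporter = integrated firefly luciferase in P. falciparum. RBC culture at 2% hematocrit, 0.1% parasitemia final, 37 C/5% CO2; decreased signal taken as growth inhibition.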
HCMV antiviral: qHTS Assay for inhibitors of the human cytomegalovirus (HCMV); HFF cells, HCMV-luciferase reporter, 72 h; hits give low values; activity change, negative = inhibition, % at 57.5 µM; actives 4.5% (n = 410,000); in the data active = activity change below about -60%; inconclusive = no clear call, values can overlap the other calls; inactive = above about -39%; note: % is set by controls: 0 for no effect and ±100 for the full control effect
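Compounds were evaluated in HFFs infected with an HCMV luciferase reporter virus (MOI 1 PFU/cell). Luciferase in lysates collected 72 h post infection served as the replication measure.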
CHX counter: Cycloheximide Counterscreen for Small Molecule Inhibitors of Shiga Toxin. AID 2314, 2010. cell reporter, cycloheximide protein synthesis inhibition counterscreen. actives 12% (n = 300,000). max response, %; in the data active = max response mostly above about 13%, no sharp cut-off; inactive = mostly below about 14%; note: read at 38.3 µM for the half of the compounds with a filed dose; 0% is about no effect
An asterisk follows results filed as active; ? = inconclusive; · = no result given; + = active, no number; [ ] = remark or other dose. Unless noted, calls come from the whole dose curve; as a rule, active = well fitted inhibition curve with a large enough effect; inconclusive = small, poorly fitted or top-dose-only effect, or another doubt; inactive = no such curve, though single readings can be large or run the other way.

SMILES	Shiga toxin inh	Pf growth 96h	Pf growth 48h	HCMV antiviral	CHX counter
O=C(CSc1nc2c([nH]c3ccccc32)c(=O)n1-c1ccccc1)Nc1ccc2c(c1)OCO2	·	·	·	-39.0	·
NC(=S)NNc1c(F)c(F)c(F)c(F)c1F	-6.5	15.0%	?	5.3	6.2
O=C(NCCc1ccccc1F)C1CC(=O)N(c2cccc(C(F)(F)F)c2)C1 (centres undefined)	·	·	·	11.5	·
Cc1ccc(C)c(NC(=O)Cn2c(=O)n(CCC(=O)NCc3ccc4c(c3)OCO4)c(=O)c3ccccc32)c1	·	·	·	-2.2	·
N/C(=N\OC(=O)COc1cc(Cl)c(Cl)cc1Cl)c1ccccn1	90.6*	7.3%	494.2%	80.7	39.5*
O=C(O)CSCc1cnn(-c2ccccc2)c1-n1cccc1	-4.3	409.8%	10.4µM*	12.8	-3.9
Oc1[nH]c2ccccc2c1N=Nc1ccc(C(F)(F)F)cn1	17.4	112.6%	68.8%	32.0	17.6*
Cc1cc(N2CCC(C(=O)NC3CC3)CC2)nc(-c2ccccc2)n1	-3.0	?	3.7µM*	-31.3	-5.2
CC(/C=C/c1ccc(O)cc1)=N/O	28.1*	?	?	?	18.9*
COc1ccc(CCNC(=S)N2CCN(S(=O)(=O)c3ccccc3)CC2)cc1	·	?	10.4µM*	10.6	·
COc1ccc(/C=C/C2=Nc3ccccc3NC(C)(C)C2)cc1OC	59.4*	?	?	-28.6	42.2*
C/C(=C\C(=O)Nc1cc(C)on1)c1ccccc1	56.6*	113.1%	?	34.7	36.5*
CCN1CCN(S(=O)(=O)c2ccc3[nH]c(=O)oc3c2)CC1	-18.7	?	·	67.1	-3.1
Nc1nc(SCC(=O)Nc2ccc([N+](=O)[O-])cc2)[nH]c(=O)c1NC(=O)c1ccc(Br)cc1	-1.4	?	12.0%	4.2	-1.1
Cc1ccc(-c2nc3ccccc3nc2-c2ccccc2)cc1	-5.1	?	30.1%	3.2	11.3
Cc1ccc(NC(=O)C(=O)c2cn(CC(=O)N3CCCCC3)c3ccccc23)cc1	31.6	?	48.9%	68.3	6.6
COc1ccc(-n2nc(C(=O)NCCc3ccc(OC)c(OC)c3)c3c4ccccc4n(C)c3c2=O)cc1Cl	·	·	·	9.8	·
Cc1ccc(NC(=O)CN(C)C(=O)CCSc2ccc(F)cc2)cc1	·	?	?	-5.1	·
O=S(=O)(c1ccccc1)c1c2c(cc3ccc(Cl)cc13)CCC2	·	·	·	-3.9	·
Cn1cccc1C(=O)NC(=O)COC(=O)CNC(=O)CNC(=O)c1ccc(Cl)cc1Cl	-6.1	16.4%	-9.2%	3.5	-8.1
COc1cccc(N2CC(NC(=O)c3ccco3)CC2=O)c1 (centres undefined)	·	·	·	-19.1	·
COc1ccccc1NS(=O)(=O)c1ccc2oc(N)nc2c1	1.6	10.5%	-16.1%	9.4	-0.5
Cc1ccc(CC(=O)O/N=C(\N)c2ccccn2)cc1	83.7*	-15.3%	89.7%	117.4	81.9*
CC1(C)CC(=O)c2c(O)cc(OCC(=O)NCCc3ccc(S(N)(=O)=O)cc3)cc2O1	11.1	42.9%	?	-25.6	-0.8
COc1ccccc1C(=O)NCC(c1cccnc1)N(C)C (centres undefined)	12.6	8.5%[5.75 µM]	5.6%	6.7	-4.3
SMILES	Shiga toxin inh	Pf growth 96h	Pf growth 48h	HCMV antiviral	CHX counter
Cc1ccc(-c2noc(-c3nnn(CC(=O)Nc4ccc(C)cc4Cl)c3N)n2)cc1	·	·	·	-2.8	·
COc1ccc(-c2nc(CN3CCC(C(=O)N4CCOCC4)CC3)c(C)o2)c(OC)c1	-10.8	10.6%	6.8%	28.8	2.2
Cc1cc(C)cc(N(C(=O)c2nsc(Cl)c2Cl)C(C(=O)NC2CCCC2)c2ccc(O)cc2)c1 (centres undefined)	-2.4	25.1%	?	-70.8*	-0.7
CCCCCCOc1ccc(/C(C)=N/NC2=NCCN2)cc1[N+](=O)[O-]	11.4	27.9%	?	?	17.5
CS(=O)(=O)c1nc2ccccc2n1Cc1ccccc1	11.6	-4.6%	-15.0%	-66.5*	-2.1
C=C(C)CSc1nc2sc3c(c2c(=O)n1C1CCCCC1)CCN(C)C3	-13.4	1.04µM*	1.47µM*	0.0	-1.6
COc1ccc(O)c(C(=O)CC(=O)c2ccncc2)c1	·	·	·	57.8	·
CCN1C(=O)[C@H]2[C@H]3[C@H](O)[C@H](O)C/C(=N\OC[C@@H](C)[C@H](OCc4ccccc4)C(C)C)[C@@H]3CC[C@H]2C1=O	13.4	?	10.4µM*	·	-3.5
Cc1ccc(C2=Nc3ccccc3N(CC(=O)Nc3cccc(F)c3)C(=O)C2)cc1C	·	·	·	30.6	·
COc1cccc(NC(=O)CN(C)C(=O)/C=C/c2ccc(S(=O)(=O)N3CCCCCC3)cc2)c1	·	·	·	-38.2	·
CN(CC(=O)Nc1ccc(Cl)cc1)C(=O)c1cccc(S(=O)(=O)N(C)C)c1	-11.5	10.4µM*	?	-9.9	1.1
CCc1c(C)sc(NC(=O)c2cc(-c3ccc(O)cc3)on2)c1C#N	-21.6	-33.9%	·	-60.9*	-6.2
Cc1nn(Cc2ccccc2)c(C)c1C(=O)O	19.9	-9.6%	-3.5%	10.6	-2.9
CC(=O)N1CCc2c(sc3c2c(=O)n(-c2ccccc2C)c(=O)n3CC(=O)c2ccccc2)C1	·	·	·	5.3	·
O=C(C1CC(=O)N(c2ccc(Cl)cc2)C1)N1CCC(c2nc3ccccc3[nH]2)CC1 (centres undefined)	·	?	10.4µM*	-39.4	·
Cn1cc(SCC(=O)N2CCOCC2)c2ccccc21	92.7*	10.7%	52.8%	46.4	21.7*
COc1cc(CNc2ccc3c(c2)ncn3C(C)C)cc(OC)c1OC	·	·	·	15.1	·
c1cncc(CSc2ccc(-c3ccc4c(c3)OCO4)nn2)c1	98.7*	0.0%	335.8%	50.0	57.1*
